In the supplement of paper PMC8975748:
Counter-ions that a name gives are not always drawn.

tested on: Saccharomyces cerevisiae BY4741 SeMeCo community; test: z-score of subpopulation abundance vs DMSO median, subpopulation auxotrophic for LM; higher = larger share of this subpopulation than in DMSO controls; conditions: 10 µM; 24 h; SM minimal medium; subpopulation (auxotrophy): LM
Method: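 Fluorescent four-plasmid SeMeCo (self-establishing metabolically cooperating S. cerevisiae BY4741 community; plasmids pH-mRuby2, pL-mWasabi, pU-eCFP, pM-TagRFP657) was grown 24 h in minimal SM medium with each Selleck FDA-approved drug at 10 µM in 384-well plates. Cells were fixed and imaged by high-content confocal microscopy. For each auxotrophic subpopulation (and the prototroph), a z-score gives the deviation from the DMSO vehicle-control population median.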

| SMILES | z-score of subpopulation abundance |
| --- | --- |
| CC(C)N(CCC(C(N)=O)(c1ccccc1)c1ccccn1)C(C)C (centres undefined) [Disopyramide] | 1.31 |
| CC(=O)OCC1=C(C(=O)O)N2C(=O)C(N)C2SC1 (centres undefined) [7-Aminocephalosporanic acid] | -0.28 |
| Nc1ccncc1 [4-Aminopyridine] | 0.74 |
| CC[C@H]1CN2CC[C@]3(C(=O)Nc4ccccc43)[C@@H]2C[C@@H]1/C(=C\OC)C(=O)OC [Rhynchophylline] | -0.11 |
| C[C@@H]1O[C@@H](O[C@H]2C[C@@H](O)[C@]3(CO)[C@H]4[C@H](O)C[C@]5(C)[C@@H](C6=CC(=O)OC6)CC[C@]5(O)[C@@H]4CC[C@]3(O)C2)[C@H](O)[C@H](O)[C@H]1O [Ouabain] | -0.83 |
| CN[C@@H]1[C@@H](O)[C@@H](O[C@@H]2[C@@H](O)[C@H](O[C@H]3O[C@H](CN)CC[C@H]3N)[C@@H](N)C[C@H]2N)OC[C@]1(C)O.CN[C@@H]1[C@@H](O)[C@@H](O[C@@H]2[C@@H](O)[C@H](O[C@H]3O[C@H]([C@@H](C)N)CC[C@H]3N)[C@@H](N)C[C@H]2N)OC[C@]1(C)O.CN[C@@H]1[C@@H](O)[C@@H](O[C@@H]2[C@@H](O)[C@H](O[C@H]3O[C@H]([C@@H](C)NC)CC[C@H]3N)[C@@H](N)C[C@H]2N)OC[C@]1(C)O [Gentamicin Sulfate] | -0.12 |
| CC[N+](C)(CC)CCOC(=O)C(O)(c1ccccc1)c1ccccc1 [Methylbenactyzine Bromide] | -0.89 |
| O=C(O[C@H]1C[C@H]2CC[C@@H](C1)[N+]21CCCC1)C(O)(c1ccccc1)c1ccccc1 [Trospium chloride] | -0.54 |
| O=[N+]([O-])C(Br)(CO)CO [Bronopol] | -0.89 |
| COc1ccc(C(CN(C)C)C2(O)CCCCC2)cc1 (centres undefined) [Venlafaxine HCl] | 0.27 |
| C#C[C@]1(O)C=C[C@H]2[C@@H]3CCC4=CC(=O)CC[C@@H]4[C@H]3CC[C@@]21CC [Gestodene] | 0.29 |
| C[C@H]1O[C@H](O[C@H]2[C@H](O)[C@@H](O)[C@@H](O)[C@H](O)[C@@H]2O)[C@@H](N)C[C@@H]1NC(=N)C(=O)O [Kasugamycin hydrochloride] | 0.45 |
| Cn1cc(C2=C(c3cn(C4CCN(Cc5ccccn5)CC4)c4ccccc34)C(=O)NC2=O)c2ccccc21 | -1.68 |
| CC(=O)O[C@H]1C[C@@H]2CC[C@@H]3[C@H](CC[C@@]4(C)[C@H]3C[C@H]([N+]3(C)CCCCC3)[C@@H]4OC(C)=O)[C@@]2(C)C[C@@H]1[N+]1(C)CCCCC1 [Pancuronium dibromide] | -1.26 |
| CN1[C@@H]2CC[C@H]1C[C@@H](OC(=O)C(CO)c1ccccc1)C2 (some centres undefined) [Atropine sulfate monohydrate] | -0.12 |
| CN1C(=O)COc2c(C(=O)NC3CN4CCC3CC4)cc(Cl)cc21 (centres undefined) [Azasetron HCl] | 1.69 |
| COC(=O)C1=CCCN(C)C1 [Arecoline HBr] | 0.61 |

| SMILES | z-score of subpopulation abundance |
| --- | --- |
| C=CCN1C[C@H](C(=O)N(CCCN(C)C)C(=O)NCC)C[C@@H]2c3cccc4[nH]cc(c34)C[C@H]21 [Cabergoline] | -0.31 |
| N#Cc1nn(-c2c(Cl)cc(C(F)(F)F)cc2Cl)c(N)c1[S+]([O-])C(F)(F)F (centres undefined) [Fipronil] | -0.79 |
| C[C@@H]1CC[C@H]2[C@@H](C)C(=O)O[C@@H]3O[C@@]4(C)CC[C@@H]1[C@]32OO4 [Artemisinin] | -1.74 |
| C=CN1CCCC1=O.II [Povidone iodine] | -0.46 |
| C[CH2][Hg][S]c1ccccc1C(=O)[O-].[Na+] [Thimerosal] | 13.9 |
| COc1ccc2c3c([nH]c2c1)C(C)=NCC3 [Harmaline] | 4.83 |
| COc1ccc(C=O)cc1 [p-Anisaldehyde] | -0.17 |
| C[N+](C)(C)CCCCCCCCCC[N+](C)(C)C [Decamethonium Bromide] | -0.15 |
| CN(C)C(=O)Oc1cccc([N+](C)(C)C)c1 [Neostigmine Bromide] | 0.26 |
| CN1[C@@H]2CC[C@H]1C[C@@H](OC(=O)[C@H](CO)c1ccccc1)C2 [Hyoscyamine] | -0.17 |
| CN(C)[C@@H]1C(=O)C(C(N)=O)=C(O)[C@@]2(O)C(=O)C3=C(O)c4c(O)cccc4[C@@](C)(O)[C@H]3[C@H](O)[C@@H]12 [Oxytetracycline Dihydrate] | -0.49 |
| CCN(CC)CCOC(=O)C(O)(c1ccccc1)c1ccccc1 [Benactyzine hydrochloride] | 0.4 |
| COc1ccc2c(c1)[C@]13CCCC[C@@H]1[C@H](C2)N(C)CC3 [Dextromethorphan hydrobromide hydrate] | -0.18 |
| CCOC(=O)Nc1ccc(NCc2ccc(F)cc2)cc1N [Retigabine] | -0.12 |
| CN(C)[C@@H]1C(=O)C(C(N)=O)=C(O)[C@@]2(O)C(=O)C3=C(O)c4c(O)cccc4[C@@](C)(O)[C@H]3C[C@@H]12 [Tetracycline HCl] | -0.24 |
| C[N+]12CCC(CC1)C(OC(=O)C(O)(c1ccccc1)c1ccccc1)C2 (centres undefined) [Clidinium Bromide] | -0.72 |
| CC(C)=CCOc1c2occc2cc2ccc(=O)oc12 [Imperatorin] | 0 |
